# Laboratory results published in PubChem BioAssay.
# The source made the active and inactive calls. Unless noted, how the calls were made is not given here.
# Key:
# [1] = system: Wnt5a (protein binding on small-molecule microarray); test: small molecules binding Wnt5a protein – biophysical, small-molecule microarray, 635/667 nm fluorescence, primary screen (AID 1142); conditions: 635 nm fluorescence, higher = more signal;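 further: fluorescence read at 667 nm with signal to noise per printed feature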
# [2] = ATP-based viability of Huh7 replicon cells – cell-based, CellTiter-Glo luminescence, basal, 48 h, cytotoxicity control for HCV replication inhibitor project, primary screen (AID 1143); conditions: higher = more signal, called active from +8 up or from −8 down;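 further: Huh7 hepatoma cells carrying a hepatitis C replication reporter with no stimulus; test concentration not given here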
# [3] = Pseudomonas biofilm growth suppression – PAO1 strain, BacTiter-Glo luminescence, LB-PBS, primary screen (AID 1144); conditions: P. aeruginosa PAO1 biofilm, 12 h, higher = more signal
# [4] = basal CRE-LacZ reporter activity in PC12 – cell-based, unstimulated, primary screen (AID 1145); conditions: no forskolin, luminescence, 4.5 h, higher = more signal, called active from +8 up or from −8 down
# [5] = forskolin-driven CRE-LacZ activity in PC12 – cell-based, CRE-LacZ reporter, forskolin-stimulated, primary screen (AID 1146); conditions: luminescence, 4.5 h, higher = more signal, called active from +8 up or from −8 down;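 further: PC12 cells with 6xCRE LacZ reporter stimulated by forskolin 10 µM; beta-galactosidase reporter signal reflecting CREB driven transcription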
# [6] = biological target: Streptavidin (Streptomyces avidinii) (UniProt P22629); test: compounds binding control protein streptavidin – biophysical, small-molecule microarray, 635/667 nm fluorescence, artefact control for SMM compound annotation, primary screen (AID 1147); conditions: higher = more signal;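 further: signal reflects streptavidin binding to arrayed compounds as a control protein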
# Streptavidin (Streptomyces avidinii), sequence (P22629 whole entry, looked up): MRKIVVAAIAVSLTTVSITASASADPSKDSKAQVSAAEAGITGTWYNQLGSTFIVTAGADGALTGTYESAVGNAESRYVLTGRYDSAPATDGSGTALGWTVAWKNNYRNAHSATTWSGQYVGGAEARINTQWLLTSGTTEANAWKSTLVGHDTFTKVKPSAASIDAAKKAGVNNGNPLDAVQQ
# [7] = probe aInhba binding on compound microarray – biochemical, small-molecule microarray, 635/667 nm fluorescence, primary screen (AID 1148); conditions: higher = more signal;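 further: score merges 667nm spot fluorescence with signal-to-noise for antibody binding to printed compounds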
# Torsin-1A (Homo sapiens) [8] = biological target: Torsin-1A (Homo sapiens) (UniProt O14656); test: TOR1A wild-type binding on microarray – cell lysate, small-molecule microarray, lysate, 635/667 nm, primary screen (AID 1149); conditions: COS7 hTOR1A-WT lysate, 635 nm fluorescence, higher = more signal
# Torsin-1A (Homo sapiens), sequence (O14656 whole entry, looked up): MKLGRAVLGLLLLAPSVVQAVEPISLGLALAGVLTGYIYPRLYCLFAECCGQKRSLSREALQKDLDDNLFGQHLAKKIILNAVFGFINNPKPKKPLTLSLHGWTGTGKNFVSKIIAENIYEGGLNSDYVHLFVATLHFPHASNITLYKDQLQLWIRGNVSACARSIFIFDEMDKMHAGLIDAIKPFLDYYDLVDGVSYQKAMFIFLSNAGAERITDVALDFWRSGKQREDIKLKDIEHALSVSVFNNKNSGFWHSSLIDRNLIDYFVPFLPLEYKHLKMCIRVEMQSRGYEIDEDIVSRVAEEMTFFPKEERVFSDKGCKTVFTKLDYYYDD
# Torsin-1A (Homo sapiens) [9] = biological target: Torsin-1A (Homo sapiens) (UniProt O14656); test: torsin A mutant lysate binding on microarrays – cell lysate, small-molecule microarray, COS7 lysate, 635/667 nm fluorescence, primary screen (AID 1150); conditions: COS7 hTOR1A mutant lysate, 635 nm fluorescence, higher = more signal;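 further: score pools 667 nm emission and signal to noise measuring lysate protein binding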
# [10] = system: Sonic hedgehog protein (Shh); test: Sonic hedgehog microarray binding compounds – biochemical, small-molecule microarray, 635/667 nm fluorescence, primary screen (AID 1151); conditions: 635 nm fluorescence, higher = more signal;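 further: Shh protein binding to compounds spotted on small-molecule microarray slides; score combines spot fluorescence intensity with signal-to-noise across triplicate slides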
Compound,composite z-score [1],z-score [2],z-score [3],z-score [4],z-score [5],composite z-score [6],composite z-score [7],composite z-score (Torsin-1A (Homo sapiens) [8]),composite z-score (Torsin-1A (Homo sapiens) [9]),composite z-score [10]
CC(c1ccccc1)C(O)C1C=CC2C(=O)N(c3ccccc3)C(=O)C2N1Nc1ccccc1 (stereo not given),0.821,-3.13 (inactive),-0.626 (inactive),0.246 (inactive),0.379 (inactive),1.67,0.0906,0.524,1.07,0.843
CS(=O)(=O)CCOC(=O)C1=CC(CCCO)=CC(c2ccc(CN3CCCC3)cc2)N(Cc2cccc(OC(F)(F)F)c2)C=C1C(=O)OCCS(C)(=O)=O (stereo not given),0.531,-1.42 (inactive),4.41 (inactive),4.56 (inactive),-0.0478 (inactive),0.812,0.259,0.907,1.33,0.798
[N-]=[N+]=Nc1ccccc1C[C@]1(C(=O)NCC(O)CO)N=C(c2ccc(OCCCO)cc2)O[C@H]1c1ccccc1 (stereo not given in full),-0.541,-3.23 (inactive),0.382 (inactive),1.19 (inactive),-1.55 (inactive),0.204,0.0134,-0.268,0.089,-1.61
COCCCNC(=O)[C@]1(Cc2ccccc2)N=C(c2ccc(OCCCO)cc2)O[C@@H]1c1ccccc1CN=[N+]=[N-],0.703,-3.68 (inactive),-0.0105 (inactive),-0.09 (inactive),-1.03 (inactive),1.31,0.491,0.52,0.82,-0.147
C#CCN1[C@@H](Cc2ccc(O)cc2)C(=O)O[C@H](Cc2ccccc2)[C@@H]1/C=C/C1CC1,0.0515,-4.07 (inactive),1.75 (inactive),15.1 (active),1.42 (inactive),-0.196,-0.224,0.161,0.364,0.284
CC(=O)Nc1cc(Br)ccc1C(=O)NCc1ccccc1,-0.0375,-0.798 (inactive),0.0338 (inactive),-0.348 (inactive),-1.14 (inactive),0.725,-0.0963,-0.0164,-0.0323,-0.24
O=C1O[C@H](c2ccccc2)[C@H](c2ccccc2)N2[C@H]1[C@@H](C(=O)NC[C@H](O)c1ccccc1)[C@]1(C(=O)Nc3ccc(C#CC4=CCCCC4)cc31)[C@H]2c1ccccc1OCCO,0.401,-6.13 (inactive),-0.297 (inactive),-0.0784 (inactive),-0.0119 (inactive),0.787,0.0659,0.0585,0.223,0.134
CCCC=C(CCC)[C@@H](NS(=O)(=O)c1ccc(Cl)cc1)c1ccc(C(=O)OC)cc1,-0.16,-0.296 (inactive),-0.382 (inactive),-0.179 (inactive),-0.146 (inactive),0.997,-0.0011,0.771,1.38,-0.562
C=CC[C@@]1(C(=O)N2CCCCC2)N=C(c2ccc(OCCCO)cc2)O[C@@H]1c1ccccc1N=[N+]=[N-],0.288,-4.35 (inactive),-0.588 (inactive),4.01 (inactive),-1.53 (inactive),1.18,0.0391,-0.151,1.03,-0.0797
C=CC[C@]1(C(=O)N2CCOCC2)N=C(c2ccc(OCCCO)cc2)O[C@H]1c1ccccc1N=[N+]=[N-],0.268,-4.25 (inactive),-0.0153 (inactive),-0.193 (inactive),-1.78 (inactive),0.883,0.122,0.35,0.705,-0.269
COc1ccc([Si](C)(C)[C@@H]2[C@@H](CCn3cc([C@H](O)c4ccccc4)nn3)O[C@]3(C(=O)N(Cc4cccc(N5CCC5=O)c4)c4ccccc43)[C@H]2C)cc1,-0.166,-2.43 (inactive),-1.1 (inactive),-0.272 (inactive),-0.144 (inactive),0.0185,-0.0477,0.423,0.0953,0.71
COC(=O)c1c2oc(c1C(=O)OC)C(=O)N[C@@H](C(C)C)Cn1cc(nn1)C1(CCCCC1)NC(=O)N[C@H](CO)CC2,0.432,0.24 (inactive),-0.377 (inactive),2.08 (inactive),-0.178 (inactive),0.177,-0.0477,0.935,0.48,0.246
NC(=O)N1C(=O)C2C(C1=O)C1C=C(CCCO)C2C(C2CC2)N1Cc1cc2c(cc1Br)OCO2 (stereo not given),-0.219,-0.387 (inactive),1.44 (inactive),4.37 (inactive),0.0317 (inactive),0.129,-0.157,0.0457,0.28,0.195
C=CCN(Cc1ccccc1)C(=O)C(c1cccs1)N(C(=O)/C=C\C(=O)O)c1ccc(CCOCCO)cc1 (stereo not given),-0.913,-0.0564 (inactive),-1.75 (inactive),-0.0737 (inactive),-0.771 (inactive),-1.82,-0.133,-2.08,-2.48,-0.595
O=C(O)[C@H](Cc1ccccc1)n1cc(-c2ccccc2)nn1,0.469,0.594 (inactive),0.192 (inactive),1.56 (inactive),0.219 (inactive),0.572,-0.0494,0.0641,0.804,0.172
CC(C)CNC(=O)[C@@]1(Cc2ccccc2I)c2ccccc2C(=O)N(Cc2ccccc2C(F)(F)F)[C@H]1c1ccc(CO)cc1,-0.0971,0.0523 (inactive),0.0415 (inactive),-0.295 (inactive),1.04 (inactive),-0.198,-0.128,-0.177,-0.185,-0.197
CCOC(=O)C[C@H]1[C@H](OC(=O)c2ccc(C(=O)c3ccccc3)cc2)[C@@H](NC(=O)c2ccccc2)c2cc(OCCCO)ccc2N1C(=O)c1ccccc1,0.261,-0.622 (inactive),-0.948 (inactive),-0.346 (inactive),1.13 (inactive),0.512,0.0541,0.138,0.628,0.907
CCOC(=O)C1=CC[C@H]2C(=O)N(c3ccccc3)C(=O)[C@@H]12,0.125,-0.321 (inactive),0.96 (inactive),0.836 (inactive),-0.0473 (inactive),0.9,0.19,0.079,1.08,0.814
C=CC[C@]1(C(=O)NCc2ccccc2)N=C(c2ccc(OCCCO)cc2)O[C@H]1c1ccccc1CN=[N+]=[N-],0.625,-3.52 (inactive),-0.728 (inactive),0.857 (inactive),-0.116 (inactive),0.866,0.682,-0.221,0.631,-0.251
COCCOC(=O)N1C(=O)[C@@]2(c3cc(C#CC4(O)CCCCCC4)ccc31)[C@H](C(=O)Nc1nc3ccccc3s1)[C@H]1C(=O)O[C@H](c3ccccc3)[C@H](c3ccccc3)N1[C@@H]2c1ccccc1OCCO,0.82,-2.5 (inactive),0.451 (inactive),0.212 (inactive),-0.192 (inactive),0.845,-0.0762,0.61,0.144,0.976
COc1ccc(NN2C(C(O)c3ccc(N(C)C)cc3)C=CC3C(=O)N(C4CCCCC4)C(=O)C32)cc1 (stereo not given),0.66,-0.759 (inactive),-0.805 (inactive),-0.583 (inactive),-0.249 (inactive),1.46,0.346,0.0944,1.11,0.0202
COC(=O)c1c2oc(c1C(=O)OC)C(=O)NC1(CCCCC1)c1cn(nn1)C[C@H](Cc1ccccc1)NC(=O)N[C@H](CO)CC2,-0.151,-0.275 (inactive),-0.926 (inactive),3.49 (inactive),-0.696 (inactive),1.05,-0.05,-0.299,0.113,1.32
C=CC1c2cc(O)c(OC)cc2CCN1Cc1cccc(OC(F)(F)F)c1 (stereo not given),-0.415,-2.49 (inactive),0.0435 (inactive),-0.527 (inactive),1.28 (inactive),0.577,-0.152,-1.1,0.88,0.12
C=C(CCCC)C(=O)CC[C@H](OC(=O)c1cccnc1)c1ccc(OCCO)cc1,0.0366,-2.23 (inactive),0.192 (inactive),13.3 (active),2.15 (inactive),-0.118,0.0903,0.471,0.546,0.381
CCN(CC)c1ccc(N2CC=CC34O[C@@H]5/C=C\CCC(C)OC(=O)C5[C@H]3C(=O)N(CCCCCO)[C@@H]4C2=O)cc1 (stereo not given in full),-0.408,0.16 (inactive),1.24 (inactive),1.16 (inactive),-0.418 (inactive),-1.1,-0.016,-1.47,-1.59,-0.0874
O=C1C2C=CC(C(O)COCc3ccccc3)N(Nc3ccc([N+](=O)[O-])cc3)C2C(=O)N1c1ccccc1 (stereo not given),0.43,-3 (inactive),-1.83 (inactive),-0.275 (inactive),0.788 (inactive),0.464,0.0743,0.272,0.165,0.57
CN1C(=O)C2C=CC(C(O)C=Cc3ccc([N+](=O)[O-])cc3)N(Nc3ccccc3)C2C1=O (stereo not given),0.286,-0.143 (inactive),-0.585 (inactive),0.426 (inactive),0.528 (inactive),1.16,0.0497,0.0394,-0.0071,0.428
CCOc1ccc(N2C(=O)CSC2c2cccc([N+](=O)[O-])c2)cc1 (stereo not given),0.124,-0.689 (inactive),-0.245 (inactive),-0.0243 (inactive),-1.34 (inactive),0.804,-0.0448,0.331,0.731,0.0304
C=CCNC(=O)[C@@H]1[C@H]2C(=O)O[C@H](c3ccccc3)[C@H](c3ccccc3)N2[C@H](c2ccc(OCCO)cc2)[C@@]12C(=O)N(C(=O)OCCOC)c1ccc(C#CCC(C(=O)OC)C(=O)OC)cc12,0.486,-2.47 (inactive),0.975 (inactive),0.208 (inactive),-0.208 (inactive),0.386,0.322,0.126,0.681,1.09
[N-]=[N+]=NCc1ccccc1[C@@H]1OC(c2ccc(OCCCO)cc2)=N[C@]1(CCS(=O)(=O)c1ccccc1)C(=O)N1CCCCC1,0.571,-2.09 (inactive),0.406 (inactive),5.06 (inactive),0.243 (inactive),1.19,0.531,0.292,0.447,-0.0529
